AGP1-GFP MLPCN: yeast TOR pathway AGP1-GFP modulation; S. cerevisiae AGP1-GFP multiplex flow cytometry, 3 h; GFP as percent of DMSO wells; GFP response vs DMSO, % at 10 µM; 0.02% of 320,000 active;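 active = GFP response relative to DMSO above a set limit, near screen average plus 3 SD, cut at about 150% in these data; inconclusive = fewer than 70 cells counted for the yeast strain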;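 also: median GFP channel fluorescence of the gated AGP1 strain per well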
CIT2 TOR yeast: yeast TOR pathway CIT2-GFP modulation; S. cerevisiae CIT2-GFP strain, flow cytometry, 3 h; 100 means same as DMSO wells; GFP response vs DMSO, % at 10 µM; 0.065% of 320,000 active;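 active = GFP response relative to DMSO above a set limit, near the screen mean plus 3 SD, cut at about 150% in these data; inconclusive = Fewer than 70 cells measured for a yeast strain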;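 also: ratio of well median GFP fluorescence to mean of DMSO wells on the plate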
LAP4 TOR yeast: modulators of TOR pathway LAP4-GFP in S. cerevisiae; S. cerevisiae LAP4-GFP multiplex, flow cytometry GFP, 3 h; median GFP as percent of DMSO wells; GFP response vs DMSO, % at 10 µM; 0.34% of 320,000 active;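 active = GFP response vs DMSO above a set limit, about the screen mean plus 3 SD, cut at about 150% in these data; inconclusive = under 70 cell events counted for the yeast strain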
Myeloid diff 2: compounds promoting myeloid differentiation; ER-HoxA9 myeloid progenitors, lysozyme-GFP differentiation, flow cytometry; calls only at 10 µM; 1% of 360,000 active; AID 624256;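 active = normalized GFP-positive differentiation at or above the plate's own cutoff, the solvent-only control mean plus 3 SD; inconclusive = no clear call, values can overlap the other calls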;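 also: cells exposed to compound for four days before flow analysis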
RPL19A TOR yeast: alters RPL19A-GFP fluorescence in TOR pathway yeast screen; S. cerevisiae RPL19A-GFP strain, flow cytometry, 3 h; hits give low values; percent response vs DMSO, % at 10 µM; 0.3% of 330,000 active; AID 2025;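 active = percent response vs DMSO below 50%; inconclusive = fewer than 70 events counted for the yeast strain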;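 also: median channel GFP fluorescence of the barcoded RPL19A-GFP strain; lower means less RPL19A-GFP as with rapamycin TOR inhibition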
MEP2 TOR yeast: yeast TOR pathway MEP2-GFP modulation; S. cerevisiae MEP2-GFP strain, flow cytometry GFP, 3 h; 100% = DMSO control level; GFP response vs DMSO, % at 10 µM; AID 2016; 0.51% of 330,000 active;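 active = GFP response versus DMSO above a set limit, roughly screen mean plus 3 SD, cut at about 180% in these data; inconclusive = fewer than 70 cells counted for a yeast strain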;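 also: median GFP fluorescence of the barcode-gated MEP2-GFP cells per well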
Myeloid diff: promotes myeloid progenitor differentiation. ER-HoxA9 myeloid progenitors, GFP/Mac1 double-positive flow. 2% of 2,300 active. shares compounds with Myeloid diff 2. calls only. AID 651706;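 active = share of green or green-and-red cells above 9 and 9% in run 1 or 4 and 3% in run 2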
GFP autofluor: flagged as fluorescent in myeloid differentiation counter-screen | shares compounds with Myeloid diff 2 | ER-HoxA9 myeloid progenitors, no estrogen, GFP autofluorescence flow cytometry; vehicle wells 0%, positive control 100% | fluorescence response, % (concentration not given with the values) | 7.4% of 2,300 active;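 active = over 5% cells positive for green fluorescent reporter, or over 2% positive for both it and APC stain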
A number is an active result; - = inactive; ? = inconclusive; . = not tested or not shown; + = active, no number. Shown are actives, neighbours in structure and some others; about 1.8% of the full set was active somewhere.

SMILES	AGP1-GFP MLPCN	CIT2 TOR yeast	LAP4 TOR yeast	Myeloid diff 2	RPL19A TOR yeast	MEP2 TOR yeast	Myeloid diff	GFP autofluor
COc1cccc(C(=O)NCc2nnc(SCC(=O)Nc3nccs3)n2-c2cccc(C)c2)c1	-	-	-	-	-	-	.	.
COC(=O)[C@@H](NC(=O)N1CCN(c2cccc(C(F)(F)F)c2)CC1)C(C)C	-	-	-	-	-	-	.	.
COc1cc(C(=O)OCC(=O)NC2CCCCC2)cc2c1OCCO2	-	-	-	+	-	-	-	-
CCC(=O)NC(=S)Nc1ccc(NC(=O)c2cccc([N+](=O)[O-])c2C)cc1	-	-	-	-	-	-	.	.
Cc1cccc(C(=O)NCN2CCN(c3ccccc3C#N)CC2)c1	.	.	.	-	.	.	.	.
CCOC(=O)/C(=C/C=C1\Sc2ccccc2N1CC)C(C)=O	-	-	-	-	-	-	-	-
O=C(NC(=S)Nc1ccccc1O)c1cncc(Br)c1	-	-	-	-	-	-	-	10
CCN(C(=O)C1CCCO1)c1ccccc1 (stereo unspecified)	-	-	-	-	-	-	.	.
[O-][n+]1onc2c1CCc1c-2nn(-c2ccccc2Cl)[n+]1[O-]	-	-	-	.	-	-	.	.
COc1ccccc1CN(Cc1nc2ccccc2c(=O)[nH]1)C(=O)Nc1ccccc1C	-	-	-	-	-	-	.	.
CC[N+](C)(CC)CCC(c1ccccc1)C1CCCCC1 (stereo unspecified)	-	-	-	-	-	-	-	-
CCOC(=O)C1CCCN(S(=O)(=O)c2cccc3nsnc23)C1 (stereo unspecified)	-	-	-	-	-	-	.	.
CCOc1cc(C)c(S(=O)(=O)Nc2ccc(Cl)cn2)cc1C	-	.	-	-	-	-	-	-
Cc1cc(/C=C2\SC(=S)N(C)C2=O)c(C)n1-c1ccc(O)cc1	-	-	-	-	-	-	.	.
O=C(NCC(=O)N(c1cccnc1)C(C(=O)NC1CCCC1)c1cccs1)c1ccco1 (stereo unspecified)	-	-	-	-	-	-	-	67
COc1ccc2cnn(CCOc3cc(C)ccc3C(C)C)c(=O)c2c1OC	-	-	-	+	-	-	-	-
Cc1[nH]c2ccccc2c1-c1nc2ccccc2[nH]1	-	-	-	+	-	-	-	-
CSc1nc(C)c2c(c1C#N)CCCC2	.	-	-	-	-	-	.	.
Clc1cccc(CNc2ccn3nc(-c4ccc(OCc5ccccc5)cc4)cc3n2)c1	.	.	.	+	.	.	-	-
CCOc1ccc(C(C)=O)cc1CC(C(N)=O)C(N)=O	-	-	-	+	-	-	-	-
COc1ccc(/C=C\C(=O)c2c(O)ccc3c(C)cc(=O)oc23)cc1OC	-	-	-	-	-	-	-	-
CC(C)(C)OC(=O)NCCc1nnc(SCc2ccccc2)o1	-	-	-	-	-	-	.	.
CCN(CC)CCOc1cc2c(nn1)Oc1ccccc1N2C	-	-	-	-	-	-	-	-
CCCC(=O)Nc1ccc(S(=O)(=O)N2CCC(c3nc4ccccc4[nH]3)CC2)cc1	-	-	-	-	-	-	.	.
O=C1CC(N2CCC(c3nc4ccccc4o3)CC2)C(=O)N1c1ccc(Cl)c(C(F)(F)F)c1 (stereo unspecified)	-	-	-	-	-	-	.	.
SMILES	AGP1-GFP MLPCN	CIT2 TOR yeast	LAP4 TOR yeast	Myeloid diff 2	RPL19A TOR yeast	MEP2 TOR yeast	Myeloid diff	GFP autofluor
O=C(Cc1cccc2ccccc12)NCC1CCCO1 (stereo unspecified)	-	-	-	-	-	-	.	.
COc1ccc(-c2nc(CN3CCC(C(=O)N4CCc5ccccc54)CC3)c(C)o2)cc1OC	-	-	-	-	-	-	-	-
CC1CCCC(C)N1C(=O)C1CCCCC1 (stereo unspecified)	-	-	-	-	-	-	.	.
CC(C)(C)OC(=O)NCCc1nnc(S(=O)(=O)Cc2ccc(Cl)cc2Cl)o1	-	-	-	-	-	-	.	.
O=C1C(=Cc2ccco2)CCCC1=Cc1ccco1	.	.	.	-	.	.	-	19
NNC(=O)Cc1csc(-c2ccccc2)n1	-	-	-	-	-	-	.	.
CCOC(=O)Cc1csc(NS(C)(=O)=O)n1	-	-	-	-	-	-	-	-
C[C@H]1CN([C@@H](C)CO)S(=O)(=O)c2ccc(Br)cc2O[C@H]1CN(C)C(=O)CN(C)C	.	.	.	-	.	.	.	.
CCN(CC)CCNC(=O)c1ccc(NC(=O)/C=C/c2ccc3ccccc3n2)cc1	-	-	-	+	-	-	-	-
CSc1nc(Oc2ccc3ccccc3c2)c2sccc2n1	-	-	-	+	-	-	-	-
CN=CC1=C(O)c2ccccc2C1=O	-	-	-	-	-	-	.	.
COc1ccc(-c2nc(CN3CCC(C(=O)NC4CC4)CC3)c(C)o2)cc1OC	-	-	-	-	-	-	.	.
COc1cc(C(=O)N=c2sc3c(C)ccc(OC)c3n2C)cc(OC)c1OC	-	-	-	-	-	-	.	.
Cc1ccnc(S(=O)(=O)Cc2ccc([N+](=O)[O-])cc2)n1	-	-	-	-	-	-	-	-
O=C(O)C1CCCCC1C(=O)NCc1ccc(F)cc1 (stereo unspecified)	-	-	-	-	-	-	.	.
N=c1oc2ccc(Br)cc2cc1C(=O)NCc1ccc(F)cc1	-	-	-	-	-	-	.	.
COc1cc(CC(=O)OCC(=O)NCc2ccco2)cc(OC)c1OC	-	-	-	+	-	-	-	-
C/C(=N\n1cnnc1)c1ccccc1	-	-	-	-	-	-	.	.
COc1ccc(-c2oc3ccccc3c2C#Cc2cncn2C)cc1	-	-	-	-	-	-	.	.
CCOC(=O)c1c(-c2ccc(OC)cc2)csc1NC(=O)COc1ccc2c(C)cc(=O)oc2c1	-	-	-	-	-	-	.	.
